Values joined by “and” are separate entries in the source; they are usually repeats but may differ in a detail not shown here. Identical values can stand only once. Inconclusive results are not listed. Where a structure was tested more than once in an assay, its records may differ in their call. Active and inactive are the calls of the source. The calls were made as follows: active = hit-call score of the fitted dose curve at least 0.9, where 1 is the maximum; inconclusive = response in the unintended direction; inactive = score below 0.9.

24 compounds from PubChem BioAssay (EPA / NIEHS) can be followed below.

Assay [1] is described as follows: TOX21_p53_BLA_p2_viability: Viability Assessment in the Tox21 HCT-116 p53 Agonism Beta-lactamase Assay, Phase 2 (AID 2283591).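 Also: actives lower the ATP signal meaning cytotoxicity.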 In a few lines: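 Cytotoxicity readout: CellTiter-Glo ATP luminescence, 30 min at room temperature, after the beta-lactamase read. Cells were HCT116 exposed 16 h at 37C to compounds pin-transferred at 217-fold dilution from DMSO stocks.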

The target of assay [2] is Cellular tumor antigen p53 (Homo sapiens) (UniProt P04637). Nature of the assay: TOX21_p53_BLA_p2_ratio: Tox21 HCT-116 p53 Agonism Beta-lactamase Assay, Ratio, Phase 2 (AID 2283592). In a few lines: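 Readout: blue/green (460/530 nm) FRET emission ratio after 2 h CCF4-AM loading at room temperature, excitation 405 nm. HCT116 p53 bla cells, 16 h compound exposure at 37C, 5% CO2; agonist direction fitted against DMSO baseline.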
Cellular tumor antigen p53 (Homo sapiens), sequence (P04637 whole entry, looked up): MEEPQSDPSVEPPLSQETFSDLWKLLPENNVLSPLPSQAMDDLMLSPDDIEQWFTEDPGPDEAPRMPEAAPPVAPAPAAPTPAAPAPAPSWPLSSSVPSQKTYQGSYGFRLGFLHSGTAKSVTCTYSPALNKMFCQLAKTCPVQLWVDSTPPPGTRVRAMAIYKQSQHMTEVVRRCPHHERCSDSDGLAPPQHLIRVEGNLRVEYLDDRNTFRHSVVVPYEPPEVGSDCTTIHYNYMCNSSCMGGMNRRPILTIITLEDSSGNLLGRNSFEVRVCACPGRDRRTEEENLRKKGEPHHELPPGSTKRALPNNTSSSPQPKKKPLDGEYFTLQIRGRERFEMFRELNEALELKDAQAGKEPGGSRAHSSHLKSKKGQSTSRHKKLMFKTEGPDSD

Assay [3] can be described thus: TOX21_p53_BLA_p3_viability: Viability Assessment in the Tox21 HCT-116 p53 Agonism Beta-lactamase Assay, Phase 3 (AID 2283593).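 Also: cells exposed to compound for 16 h before reading.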 In a few lines:
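Cellular ATP was quantified by CellTiter-Glo luminescence, read after 30 min at room temperature. Beforehand, HCT116 cells (4000/well) received compound 5 h post-seeding, 217-fold diluted from DMSO, then incubated 16 h at 37C.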

Assay [4] concerns the target Cellular tumor antigen p53 (Homo sapiens) (UniProt P04637). In words: TOX21_p53_BLA_p3_ratio: Tox21 HCT-116 p53 Agonism Beta-lactamase Assay, Ratio, Phase 3 (AID 2283596). In a few lines:
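Cells were seeded at 4000/well, rested 5 h at 37C, then dosed with DMSO compound solutions (217-fold dilution) for 16 h. CCF4-AM substrate was loaded for 2 h at room temperature, and the 460/530 nm emission ratio was fitted for gain of signal versus DMSO.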

Assay [5] shares this target. In words: TOX21_p53_BLA_p5_ratio: Tox21 HCT-116 p53 Agonism Beta-lactamase Assay, Ratio, Phase 5 (AID 2283599). In a few lines:
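Beta-lactamase reporter ratio (blue 460 nm over green 530 nm, 405 nm excitation) after 2 h CCF4-AM loading, in HCT-116 cells exposed 16 h at 37 C to compounds pinned at 217-fold dilution. Increases relative to DMSO baseline scored.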

A short description of assay [6]: TOX21_p53_BLA_p5_viability: Viability Assessment in the Tox21 HCT-116 p53 Agonism Beta-lactamase Assay, Phase 5 (AID 2283600). In a few lines:
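ATP luminescence (CellTiter-Glo, 30 min, RT) served as the viability read-out, with loss of signal indicating cytotoxicity. Compounds in DMSO were pinned at a 217-fold dilution onto 4000 cells/well and incubated 16 h, 37C.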

The target in assay [7] is Cellular tumor antigen p53 (Homo sapiens) (UniProt P04637). In words: TOX21_p53_BLA_p4_ratio: Tox21 HCT-116 p53 Agonism Beta-lactamase Assay, Ratio, Phase 4 (AID 2283601). In a few lines: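 Signal is the blue/green (460nm/530nm) ratio of cleaved versus uncleaved CCF4-AM substrate, read after 2 h substrate loading. Cells were HCT116 carrying the p53-responsive beta-lactamase reporter, dosed 16 h at 37C, 5% CO2; CellTiter-Glo measured in parallel.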

Assay [8] is described as follows: TOX21_p53_BLA_p4_viability: Viability Assessment in the Tox21 HCT-116 p53 Agonism Beta-lactamase Assay, Phase 4 (AID 2283597).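 Also: hits lower the luminescence signal meaning cytotoxicity.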 In a few lines:
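ATP content by CellTiter-Glo luminescence, 30 min RT, read after the beta-lactamase ratio step. Cells: HCT116, 4000/well, compound added after 5 h, exposure 16 h at 37C. Signal loss = reduced viability.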

Consider `CC1(O)CSC(C)(O)CS1` (centres undefined), for which the call in assay [1], in assay [2], in assay [3], in assay [4], in assay [5] and in assay [6] was inactive. Also, the outcome in assay [7] was inactive.

For `O=[Se](O)O`, the AC50 was 7.1 µM (active) in assay [1]; 1.79 µM (active) in assay [2]; 13.3 µM (active) in assay [3]; 0.548 µM (active) in assay [4]; 26 µM (active) in assay [8]; 2.46 µM (active) in assay [5]. Moreover, in assay [7], the half-maximal activity concentration (AC50) was 4.23 µM (active). In addition, the outcome in assay [1], in assay [2], in assay [3], in assay [4], in assay [8] and in assay [5] was inactive. Further, the compound was classed as inactive in assay [6] and in assay [7].

For `CC(=O)O[C@]1(C(C)=O)CC[C@H]2[C@@H]3C=C(Cl)C4=CC(=O)CC[C@]4(C)[C@H]3CC[C@@]21C`, the compound was called inactive in assay [1], in assay [2], in assay [3], in assay [4], in assay [8] and in assay [5]. The compound was classed as inactive in assay [6]. For the same compound, the results for the AC50 in assay [2], in assay [4] and in assay [8] were 43.1 µM (active), 72.5 µM (active) and 21.8 µM (active), respectively.

`CC(O)(c1ccc(Cl)cc1)c1ccc(Cl)cc1`: the compound was called inactive in assay [1], in assay [3], in assay [4], in assay [8], in assay [5] and in assay [7].

In the case of `COC(=O)CCC(=O)O`, the result in assay [1] was inactive.

As to `CC1=C(/C=C/C(C)=C/C=C/C(C)=C/C(=O)Nc2ccc(O)cc2)C(C)(C)CCC1`, the AC50 in assay [1] is 44.5 µM (active); in assay [3], 62.5 µM (active); in assay [4] it was 74.6 µM (active); in assay [8], 53.7 µM (active) and 35 µM (active); in assay [5] it was 73.6 µM (active) and 37.7 µM (active); in assay [6], 43.7 µM (active) and 37.9 µM (active). Also, in assay [7], the AC50 is 72.5 µM (active) and 36.6 µM (active). The call in assay [1], in assay [3] and in assay [4] was inactive.

In the case of `O=S(=O)(O)c1cc(Cl)c(Cl)cc1Cl`, the compound was called inactive in assay [1], in assay [8] and in assay [5].

In the case of `CC(C)CC(=O)C1C(=O)c2ccccc2C1=O`, the result in assay [1], in assay [4], in assay [5], in assay [6] and in assay [7] was inactive.

For the compound `CC(=O)Oc1ccccc1C(=O)Nc1ncc([N+](=O)[O-])s1`, the concentration at half-maximal activity (AC50) in assay [1] is 10.7 µM (active); in assay [2], 2.61 µM (active) and 14.1 µM (active); in assay [3], 4.46 µM (active) and 6.54 µM (active); in assay [4], 1.19 µM (active) and 15.5 µM (active); in assay [8], 12.7 µM (active); in assay [5], 3.18 µM (active) and 22.4 µM (active). Moreover, the AC50 in assay [7] was 5.33 µM (active). For the same compound, the call in assay [1], in assay [8] and in assay [7] was inactive.

As for `Oc1cccc(O)c1O`, the call in assay [1], in assay [2], in assay [3], in assay [4], in assay [8] and in assay [5] was inactive. Besides, the outcome in assay [6] and in assay [7] was inactive. For the same compound, in assay [2], the AC50 was 75.6 µM (active).

For `CCOc1cccc(N)c1`, the compound was classed as inactive in assay [1], in assay [2] and in assay [3].

For `C=C(CC)C(=O)c1ccc(OCC(=O)O)c(Cl)c1Cl`, the compound was called inactive in assay [1], in assay [3], in assay [8], in assay [5], in assay [6] and in assay [7]. For the same compound, the AC50 in assay [2] was 13.8 µM (active) and 6.46 µM (active); in assay [4] it was 50.8 µM (active) and 38.9 µM (active); in assay [8], 45.8 µM (active); in assay [5], 24.7 µM (active); in assay [7], 25.2 µM (active).

Consider `CC(=O)Nc1ccc(C=NNC(N)=S)cc1`, for which the result in assay [1], in assay [2], in assay [3], in assay [4], in assay [8] and in assay [5] was inactive.

For the compound `CC=CC(=O)CCCC`, the call in assay [1], in assay [2], in assay [3], in assay [4] and in assay [8] was inactive.

On to `Nc1cc(S(=O)(=O)O)ccc1O`, for which the result in assay [1], in assay [2], in assay [3], in assay [4], in assay [8] and in assay [5] was inactive.

For `O=C(O)c1ccc(S(=O)(=O)N(Cl)Cl)cc1`, the compound was classed as inactive in assay [1], in assay [2], in assay [3], in assay [4], in assay [8] and in assay [5]. Moreover, the compound was called inactive in assay [6] and in assay [7]. In addition, the AC50 in assay [2] is 64.5 µM (active).

Consider `COC1=C(OC)C(=O)C(C/C=C(\C)CC/C=C(\C)CC/C=C(\C)CC/C=C(\C)CC/C=C(\C)CC/C=C(\C)CC/C=C(\C)CC/C=C(\C)CC/C=C(\C)CCC=C(C)C)=C(C)C1=O`, for which the compound was classed as inactive in assay [1], in assay [2], in assay [3], in assay [4], in assay [8] and in assay [5]. In addition, the result in assay [6] and in assay [7] was inactive. In addition, the AC50 in assay [4] is 42.8 µM (active).

On to `CC1(C)[C@@H](O)CC[C@]2(C)[C@H]3C(=O)C=C4[C@@H]5C[C@@](C)(C(=O)O)CC[C@]5(C)CC[C@@]4(C)[C@]3(C)CC[C@@H]12`, for which the result in assay [1], in assay [2], in assay [3], in assay [4], in assay [8] and in assay [5] was inactive. The call in assay [6] and in assay [7] was inactive. Further, the AC50 is 61.4 µM (active) and 22.5 µM (active) in assay [3]; 46.4 µM (active) in assay [4]; 43.1 µM (active) in assay [5]; 30.6 µM (active) and 33.5 µM (active) in assay [6].

Consider `COc1cc(/C=C/C(=O)O[C@H]2CC[C@]34C[C@]35CC[C@]3(C)[C@@H]([C@H](C)CCC=C(C)C)CC[C@@]3(C)[C@@H]5CC[C@H]4C2(C)C)ccc1O`, for which the outcome in assay [1], in assay [2], in assay [3], in assay [4], in assay [8] and in assay [5] was inactive. For the same compound, in assay [6], the call was inactive. The half-maximal activity concentration (AC50) in assay [3] is 26.8 µM (active); in assay [4], 23 µM (active); in assay [5], 13.3 µM (active); in assay [7] it was 6.07 µM (active).

For `NC(=O)NNc1ccccc1`, the compound was called inactive in assay [1], in assay [2], in assay [3], in assay [4], in assay [8] and in assay [5]. Besides, the outcome in assay [6] and in assay [7] was inactive. The results for the AC50 in assay [4] and in assay [7] were 0.000125 µM (active) and 6.08e-05 µM (active), respectively.

For `O=S(=O)(O)c1ccc2nc(-c3ccccc3)[nH]c2c1`, the AC50 in assay [1] was 30.2 µM (active) and 19.9 µM (active); in assay [3], 15.6 µM (active); in assay [8], 33.8 µM (active) and 23 µM (active); in assay [6] it was 24.8 µM (active). The result in assay [2], in assay [3], in assay [4], in assay [6] and in assay [7] was inactive.

With `O=C(c1ccccc1O)c1ccccc1O`, the compound was classed as inactive in assay [1], in assay [2], in assay [3], in assay [4] and in assay [8].

With `OCCN1CCN(CC/C=C2/c3ccccc3Sc3ccc(Cl)cc32)CC1`, the compound was classed as inactive in assay [1], in assay [2] and in assay [3].

For the compound `COC(=O)C1=C(C)NC(C)=C(C(=O)OC)C1c1ccccc1[N+](=O)[O-]`, the compound was classed as inactive in assay [1], in assay [2], in assay [3], in assay [4], in assay [8] and in assay [5]. For the same compound, the result in assay [6] and in assay [7] was inactive. The AC50 in assay [3] was 38.3 µM (active).

As a reminder, the AC50 is the concentration at which the activity in the assay is half-maximal.
